According to PubChem BioAssay AID743279 (National Center for Advancing Translational Sciences (NCATS), 2014):
Screen size: about 360,000 compounds; about 17,000 (4.7%) were called active. About 5% were inconclusive and are not listed. No stated cut-off is given here; in the data, active means activity change below about -50%; inconclusive means mostly about -30% to -49%; inactive means weaker than that. For the sample, actives were picked, then their nearest neighbours and some compounds at random.

test: qHTS for Inhibitors of Inflammasome Signaling: IL-1-beta AlphaLISA Primary Screen; conditions: THP-1 LPS/ATP IL-1B secretion, 16 h; at 57.5 µM, hits give low values
Outline: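 Secreted IL-1B measured by AlphaLISA bead assay after 16 h compound exposure of THP-1 cells; compounds (final up to 57.5 uM) added 1 h before LPS (250 ng/mL) and ATP (1.25 mM) stimulation; lower signal means less secretion.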
On the % scale 0 is the no-effect control and ±100 the full control effect.

SMILES | activity change
CCc1nc2ccc(C(=O)N(C)CCN(C)C)cn2c1N(CC)CCOC | -19.3% (inactive)
CC(=O)N1CCc2cc(Br)cc(S(=O)(=O)CCC(=O)Nc3c(C)n(C)n(-c4ccccc4)c3=O)c21 | 4.54% (inactive)
N#C/C(=C/c1ccc(N2CCOCC2)o1)C(=O)N1CCOCC1 | -6.13% (inactive)
CNC(=O)/C(C#N)=C/c1c(F)cccc1Cl | -84.3% (active)
c1ccc2c(c1)OC1OC2Oc2ccccc21 | 10.9% (inactive)
Cc1ccc(Nc2nc(N)nc(CN3CCN(Cc4ccccc4)CC3)n2)cc1Cl | 0% (inactive)
Nc1ncnc2c1ncn2[C@@H]1O[C@H](C(=O)NCC(F)(F)F)[C@@H](O)[C@H]1O | -18.1% (inactive)
COc1ccc(OC)c(C2C3=C(N=c4s/c(=C\c5cccc(O)c5)c(=O)n42)c2ccccc2CC3)c1 (configuration not stated) | -55.4% (active)
C(#CCN1CCOCC1)CCCN1CCOCC1 | 26% (inactive)
Cc1oc2cc3oc(=O)ccc3cc2c1C | -4.45% (inactive)
CCc1ccc(OC2(C)CCN(CCOc3ccc(C)cc3)C2)cc1 (configuration not stated) | -10% (inactive)
Cc1ccc(-c2nc3ccc(Cl)cn3c2Cc2ccccc2)cc1 | -3.47% (inactive)
CC(C)(C)C(=O)N1CCC[C@@]1(CO)C(=O)O | 1.41% (inactive)
CCC(=O)N1CCCC1(C)C(=O)Nc1ccc2c(c1)CCN2C(C)=O (configuration not stated) | -2.74% (inactive)
Cc1ccc(C(=O)Nc2ccc(NC(=O)c3cccs3)cc2)c(C)c1 | -12.6% (inactive)
CCOC(=O)C=Cc1ccc(C(=O)OCC)[nH]1 | 12.1% (inactive)
CC(C)(O)C#Cc1ccc(CN2CCC(CO)(CCc3ccccc3)CC2)cc1 | -1.38% (inactive)
C=CCN(N=Nc1cccc([N+](=O)[O-])c1)c1cccc([N+](=O)[O-])c1 | -16.1% (inactive)
CC1(C)CC(N2CCN(C(c3ccccc3)c3ccccc3)CC2)=CC(=[N+]2CCCCC2)C1 | -71.2% (active)
COc1ccc2c(c1)C(=O)Nc1cc(Cl)ccc1N2 | -52.1% (active)
O=C1NC(=O)C(CCc2ccccc2)(c2ccccc2)N1 (configuration not stated) | -4.4% (inactive)
O=C(c1ncn2c1c(=O)[nH]c1ccccc12)N1CCc2ccccc2C1 | 1.53% (inactive)
O=C1N[C@@H](c2ccccc2)COC(=O)[C@H](Cc2ccc(F)cc2)C/C=C\C[C@@H]1CC(=O)N(CCO)Cc1ccccc1 | -68.1% (active)

SMILES | activity change
O=C(NCc1ccccc1)C1=C[C@@H](C2CCCCC2)C[C@@H](OCc2ccc(CO)cc2)O1 | -17.5% (inactive)
O=c1c2c(nc3cc(-c4cccc(Cl)c4)[nH]n13)CCCC2 | -102% (active)
CC1(C(=O)Nc2cccc(Oc3ccccc3)c2)CCN1Cc1ccccc1Cl (configuration not stated) | -0.171% (inactive)
CN(C)CCCOc1ccc(-c2ccc3nccn3c2)cn1 | -5.3% (inactive)
Cc1cccc(NC(=O)COC(=O)CCc2ccccc2)c1C | 5.72% (inactive)
O=C(NCc1nnc(SCC(=O)N2CCC(Cc3ccccc3)CC2)o1)c1ccco1 | -92.1% (active)
COc1cc(NC(=O)C2CCN(c3cnccn3)CC2)cc(OC)c1 | -9.18% (inactive)
CCCC1C(c2ccccc2)C(C#N)(C#N)C2(C#N)CC1(N)NC2=O (configuration not stated) | 3.18% (inactive)
CCCCN1CC(N2CCN(Cc3cccc(C)c3)CC2)CS1(=O)=O (configuration not stated) | -1.82% (inactive)
COc1cccc(OC)c1C(=O)Nc1ccc2c(c1)n(C)c(=O)n2C | 0% (inactive)
Cc1cc2c(cc1C)NC1(C[C@H]3CCC(=O)N4CC[C@@H](C1)[C@@H]34)C(=NC(C)(C)CC(C)(C)C)N2 (some centres not stated) | 1.01% (inactive)
CCNc1nc(Oc2ccc(C(=O)OC)cc2)nc(N2CCOCC2)n1 | 7.61% (inactive)
CCc1nc2c(OCCOc3ccccc3)cccn2c1N(C)C(=O)c1ccc(OC)cc1 | -0.0267% (inactive)
O=C(c1c(Cl)cccc1Cl)N1CCN(c2cccc3[nH]ccc23)CC1 | -73.5% (active)
Cc1ccc(S(=O)(=O)N2CCC(C(=O)N3CCCCCCC3)CC2)cc1 | -8.84% (inactive)
CCN(CC)CCOc1ccc2c(c1)C(=NNC(=O)c1ccccn1)c1cc(OCCN(CC)CC)ccc1-2 | -56.2% (active)
COc1cc(S(=O)(=O)Nc2ncn[nH]2)ccc1Cl | 8.42% (inactive)
COC(=O)c1cccc(N2C(=O)C3C4C=CC(CC4)C3C2=O)c1 (configuration not stated) | 15.7% (inactive)
CCN(CC)S(=O)(=O)c1ccc(N2CCOCC2)c(NC(=O)c2ccc(=O)n(C)n2)c1 | 8.34% (inactive)
Cc1ccc(S(=O)(=O)N2CCCC2C(=O)OCc2nc3sc(C)c(C)c3c(=O)[nH]2)cc1 (configuration not stated) | -4.97% (inactive)
O=C(Nc1ccc(Cl)cc1)c1csc([C@H]2C[C@H](O)[C@@H](CO)O2)n1 | 17.6% (inactive)
CCc1nc2c(OCCOc3ccccc3)cccn2c1N(C)C(=O)c1ccccc1F | -0.777% (inactive)
CC(C)(C)OC(=O)N1CCC(C(=O)Nc2cccc(C(=O)NCCc3ccccc3)c2)CC1 | 17.9% (inactive)

SMILES | activity change
CC(Oc1cccc(NC(=O)c2cccs2)c1)C(=O)c1ccccc1 (configuration not stated) | -60.1% (active)
CCc1nc2ccc(C(=O)N(C)Cc3ccco3)cn2c1N(C)C(=O)Cc1ccccc1 | -0.908% (inactive)
Oc1ccc(-c2nnc(Nc3ccccc3)c3ccccc23)cc1 | 13.6% (inactive)
Cc1cc(C)n2c(NCc3ccccc3)c(CC(C)C)nc2n1 | 19.1% (inactive)
O=[N+]([O-])c1ccc(NCCCN2CCOCC2)c(Cl)c1 | -21.3% (inactive)
O=C1[C@H]2[C@@H](c3ccc(Cl)cc3)N3C(=O)N(c4cccc(F)c4)C(=O)[C@@]3(Cc3ccccc3)[C@H]2C(=O)N1C1CCCCC1 | -4.9% (inactive)
NC(=O)C1CCN(C(=O)COc2cccc3cccnc23)CC1 | 0.882% (inactive)
CC(C)c1ccccc1OCC(O)CN(CC(O)COc1cccc2ccccc12)C(C)C (configuration not stated) | -104% (active)
CCOc1ccc(C(O)Cc2nc3ccccc3n2C)cc1 (configuration not stated) | -16% (inactive)
Cc1ccc(S(=O)(=O)N2CCN(C(=O)c3ccc(-n4cncn4)c([N+](=O)[O-])c3)CC2)cc1 | -5.16% (inactive)
C=CCOc1ccc(/C=N/NC(=O)C(C)Sc2ccccn2)cc1OCC (configuration not stated) | -1.69% (inactive)
C[C@H]1CN(c2ccc(Br)cc2)C(=O)[C@@H]1CC(=O)Nc1ccc(Br)cc1 | 3.7% (inactive)
O=C(C=CC(=O)Nc1ccc(F)cc1F)Nc1ccc(F)cc1F | 36.7% (inactive)
COc1ccccc1C(=O)NC(CCSC)C(=O)N1CCN(C(C)=O)CC1 (configuration not stated) | -2.96% (inactive)
Cc1c(C(=O)NCc2ccc(C#N)cc2)sc(=O)n1Cc1ccc(C(=O)N(C)C)cc1 | -7.66% (inactive)
OC(COc1ccc2c(c1)CCC2)CN1CCN(c2cccc(Cl)c2)CC1 (configuration not stated) | -64.8% (active)
Cc1cccc(C)c1NC(=O)C(Cl)C(=O)c1ccccc1 (configuration not stated) | -95.8% (active)
CCN(CC)CCCNC(=O)c1cc(-c2cccc(Cl)c2)on1 | -5.59% (inactive)
CCC(O)C1CCN(Cc2cn(-c3ccc(OC)cc3)nc2-c2cccc(F)c2)CC1 (configuration not stated) | -60.7% (active)
CCc1c(N=O)c(-c2ccccc2)n(O)[n+]1[O-] | -4.78% (inactive)
O=C(NCCO)c1cccc(-c2cccc3nccn23)c1 | 81.9% (inactive)
COc1ccc(NC(=O)C2Cc3c(-c4ccc(Cl)cc4)ccnc3O2)cc1 (configuration not stated) | -7.31% (inactive)
CN(Cc1c(F)cccc1Cl)C(=O)COC(=O)Cn1cnc2ccccc2c1=O | 12.8% (inactive)

SMILES | activity change
CCc1ccc2c(c1)NC(=O)C2(C)Cc1ccc(OC(F)(F)F)cc1 (configuration not stated) | -20.9% (inactive)
C[C@H]1CN([C@@H](C)CO)C(=O)CCCn2cc(nn2)CO[C@@H]1CN(C)S(=O)(=O)c1cccc(C#N)c1 | 12.5% (inactive)
Cc1ccc(S(=O)(=O)N(C)C)cc1NC(=O)c1n[nH]c(=O)c2ccccc12 | -9.1% (inactive)
Cc1nc(N)sc1N=Nc1c(C)n(C)n(-c2ccccc2)c1=O | 15.5% (inactive)
CSc1cccc(NC(=O)CSc2ccccc2)c1 | -2.08% (inactive)
O=c1ccnc(Nc2ccc(Cl)cc2)[nH]1 | 0% (inactive)
COC(=O)C[C@H]1C=C[C@@H](NS(=O)(=O)c2ccc(C)cc2)[C@@H](CO)O1 | 34.5% (inactive)
O=C(NNC(=O)C1CCCC1)c1ccc(F)cc1 | -5.32% (inactive)
O=C(CCl)Nc1ccc(Sc2ccc(NC(=O)CCl)cc2)cc1 | -101% (active)
CCc1ccccc1NC(=O)[C@@H]1CCC(=O)N1C1OC(=O)c2c1ccc(OC)c2OC (some centres not stated) | -9.95% (inactive)
O=C(CCCN1C(=O)CCC1=O)Nc1ccc(Cl)c(C(F)(F)F)c1 | 3.74% (inactive)
CC(C)(C)N1C(=O)[C@H]2[C@@H](c3ccc(Br)cc3)N3C(=O)N(c4cccc(Cl)c4)C(=O)[C@@]3(C)[C@H]2C1=O | -24.5% (inactive)
COc1cccc(-c2cc3nc4c(c(N5CCC6(CC5)OCCO6)n3n2)CCCC4)c1 | -96.1% (active)
O=C(NCc1ccccc1)C1c2ccccc2OCC(=O)N1C1CC1 (configuration not stated) | -1.49% (inactive)
Cc1c(C(=O)N2CCN(c3ccc(F)cc3)CC2)oc2c1C(=O)CCC2 | 14.7% (inactive)
Cc1ccc(-c2nn(-c3cccc(F)c3)cc2CNCCc2ccncc2)o1 | -77.5% (active)
CCc1ccccc1NC(=O)CN1CCN(C(=O)c2cc(C3CC3)nn2-c2ccccc2)CC1 | -18.2% (inactive)
COc1ccc(NC(=O)C2(C)Cc3c(-c4cccc(NC(C)=O)c4)ccnc3O2)cc1 (configuration not stated) | 48.5% (inactive)
O=C(c1ccc2nc(N3CCOCC3)sc2c1)N1CCN(c2ccc(Cl)cc2)CC1 | 1.67% (inactive)
O=C(CN1C(=O)NC2(CCCCC2)C1=O)NCCC1=CCCCC1 | 21.6% (inactive)
COc1ccccc1CNC(=O)CCCN1C(=O)NC2(CCCC2)C1=O | 10.6% (inactive)
Cc1ccc(C)c(NC(=O)c2cc(-c3cc(C)cc(C)c3O)n[nH]2)c1 | -93.5% (active)
CC(C)CC1C(=O)N(Cc2cn(Cc3ccco3)nn2)CCS(=O)(=O)N1Cc1ccc(-c2ccc(Cl)c(Cl)c2)cc1 (configuration not stated) | -82.3% (active)
